Test results taken from the supplement of paper PMC9254222.
In all, about 1,100 compounds were measured (“Wnt reporter firefly/Renilla luciferase ratio relative to plate median”: median about 1.1, highest 2% from about 1.6 on). The list comes from a sample in which the highest values are over-represented; it also holds similar structures and randomly drawn compounds.

Tested on: HEK293T (UBE3A T485A transfected, BAR Wnt reporter)
Assay: Wnt reporter firefly/Renilla luciferase ratio relative to plate median (fold (linear ratio)); higher = more Wnt/beta-catenin reporter activation
Conditions: 24 h
Procedure, shortened: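 Each value averages four biological replicates in HEK293T cells grown at 4500 cells/well in DMEM with 10% FBS at 37°C and 5% CO2. The cells were transfected with a BAR firefly luciferase Wnt reporter, TK-Renilla and an expression plasmid, then four hours later robotically treated with the chemicals at 0.01–100 uM for 24 h. Dual-Glo luciferase signals were median-centred per plate, with the firefly/Renilla ratio reported as Wnt activity and raw Renilla as cell health.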

SMILES	Wnt reporter firefly/Renilla luciferase ratio (concentration: 0.01 uM)	Wnt reporter firefly/Renilla luciferase ratio (concentration: 0.1 uM)	Wnt reporter firefly/Renilla luciferase ratio (concentration: 1 uM)	Wnt reporter firefly/Renilla luciferase ratio (concentration: 10 uM)	Wnt reporter firefly/Renilla luciferase ratio (concentration: 100 uM)
CCCCC(C#N)(Cn1cncn1)c1ccc(Cl)cc1 (stereo unspecified) [Myclobutanil]	0.908	1	0.933	1.09	0.269
CNC(=O)Oc1cccc2ccccc12 [Carbaryl]	0.987	1.18	1.07	0.714	0.629
O=C(O)C(F)(F)C(F)(F)C(F)(F)C(F)(F)C(F)(F)C(F)(F)C(F)(F)C(F)(F)C(F)(F)F		0.93	1.14	1.04	1.19
c1ccc(C2CO2)cc1 (stereo unspecified) [Styrene oxide]		1.23	0.89	1.19	1.71
CCCOC/C(=N\c1ccc(Cl)cc1C(F)(F)F)n1ccnc1 [Triflumizole]	1.29	1.65	1.53	1.91	1.72
CCCCC(CC)COC(=O)c1ccccc1C(=O)O (stereo unspecified)	1.04	0.861	1.04	0.979	0.821
COS(=O)(=O)[O-].Cn1c(-c2ccccc2)cc(-c2ccccc2)[n+]1C [Difenzoquat metilsulfate]	0.771	0.813	1.1	0.847	0.425
CCN(CC)N=O [N-Nitrosodiethylamine]		1.12	1.13	1.27	1.82
Cl[C@H]1[C@H](Cl)[C@@H](Cl)[C@H](Cl)[C@@H](Cl)[C@@H]1Cl [beta-Hexachlorocyclohexane]		1.05	0.913	1.12	1.03
O=S(=O)([O-])C(F)(F)C(F)(F)C(F)(F)C(F)(F)F.[K+]		1.15	1.04	1.23	1.73
COP(=O)(OC)OC=C(Cl)Cl [Dichlorvos]	1.2	1.67	1.4	1.34	1.21
Clc1ccccc1-c1nnc(-c2ccccc2Cl)nn1 [Clofentezine]	1.31	1.25	0.999	1.19	1.59
CC(C)CCCCCCCOC(=O)c1ccccc1C(=O)OCCCCCCCC(C)C		0.955	1.04	1.1	1.9
C=CCOC(=O)c1ccccc1C(=O)OCC=C [Diallyl phthalate]		1.17	1.04	1.22	1.09
N=C(Nc1ccccc1)Nc1ccccc1 [1,3-Diphenylguanidine]		1.06	1.28	0.977	1.02
COC(=O)c1c(C(F)F)nc(C(F)(F)F)c(C2=NCCS2)c1CC(C)C [Thiazopyr]	0.815	0.899	0.947	0.872	0.82
CCN(CC)C(=O)SCc1ccc(Cl)cc1 [Thiobencarb]	0.948	1.27	1.52	1.02	1.54
O=S(=O)([O-])C(F)(F)C(F)(F)C(F)(F)C(F)(F)C(F)(F)C(F)(F)C(F)(F)C(F)(F)F.[K+]		1.12	1.24	1.39	0.833
CNC(=O)CSP(=S)(OC)OC [Dimethoate]	0.95	0.993	1.02	1.02	1.1
CON(C)C(=O)Nc1ccc(Cl)c(Cl)c1 [Linuron]	1.1	0.829	1.11	1.17	0.524
ClC1(Cl)C2(Cl)C3(Cl)C4(Cl)C(Cl)(Cl)C5(Cl)C3(Cl)C1(Cl)C5(Cl)C24Cl (stereo unspecified) [Mirex]		1.02	1.05	0.921	1.28

SMILES	Wnt reporter firefly/Renilla luciferase ratio (concentration: 0.01 uM)	Wnt reporter firefly/Renilla luciferase ratio (concentration: 0.1 uM)	Wnt reporter firefly/Renilla luciferase ratio (concentration: 1 uM)	Wnt reporter firefly/Renilla luciferase ratio (concentration: 10 uM)	Wnt reporter firefly/Renilla luciferase ratio (concentration: 100 uM)
CC(Oc1ccc(Cl)cc1Cl)C(=O)O (stereo unspecified) [Dichlorprop]	1.16	1.21	1.22	1.24	1.32
CC(C)C1(C)N=C(c2ncccc2C(=O)O)NC1=O (stereo unspecified) [Imazapyr]	1.14	1.29	1.04	1.09	1.24
CCCC1COC(Cn2cncn2)(c2ccc(Cl)cc2Cl)O1 (stereo unspecified) [Propiconazole]	0.957	1.03	1.17	0.78	
CC1(C)C(C=C(Cl)Cl)C1C(=O)OCc1cccc(Oc2ccccc2)c1 (stereo unspecified) [Permethrin]	0.82	0.873	1.11	1.19	0.865
Clc1cccc(Cl)c1Cl [1,2,3-Trichlorobenzene]		1.09	1.1	1.05	1.01
NCCO.O=C(O)c1nc(Cl)ccc1Cl [Clopyralid-olamine]	0.868	0.94	1.18	1.56	2.61
O=C(O)C(F)(F)C(F)(F)C(F)(F)C(F)(F)C(F)(F)C(F)(F)F [Perfluoroheptanoic acid]		0.82	1.02	0.932	0.483
O=[N+]([O-])c1ccc(Cl)cc1 [1-Chloro-4-nitrobenzene]		1.04	1.2	1.02	1.38
CCNc1nc(NC(C)C)nc(SC)n1 [Ametryn]	0.686	0.725	0.813	1.29	0.791
CCOP(=O)(NC(C)C)Oc1ccc(SC)c(C)c1 (stereo unspecified) [Fenamiphos]	0.946	0.758	0.93	0.83	0.243
CO/C=C(/C(=O)OC)c1ccccc1Oc1cc(Oc2ccccc2C#N)ncn1 [Azoxystrobin]	1.4	1.25	1.04	0.786	0.984
O=C(O)c1nc(Cl)ccc1Cl [Clopyralid]	1.17	1.81	1.02	0.988	1.12
CCOC(=O)C(Cl)Cc1cc(-n2nc(C)n(C(F)F)c2=O)c(F)cc1Cl (stereo unspecified) [Carfentrazone-ethyl]	1.07	0.973	0.982	0.945	1.28
Oc1cc(Cl)c(Cl)cc1Cl [2,4,5-Trichlorophenol]		1.12	0.917	0.962	
CCCN(CCC)c1c([N+](=O)[O-])cc(C(C)C)cc1[N+](=O)[O-] [Isopropalin]		1.07	1.04	1.11	1.31
CC(COc1ccc(Oc2ccccc2)cc1)Oc1ccccn1 (stereo unspecified) [Pyriproxyfen]	1.12	0.977	1.04	1.03	0.55
Nc1ccc(Cl)cc1N [4-Chloro-1,2-diaminobenzene]		1.1	1.03	0.852	
COP(=S)(OC)Oc1ccc([N+](=O)[O-])cc1 [Methyl parathion]	1.23	1.05	1.21	1.02	0.89
O=C(O)C(F)(F)C(F)(F)C(F)(F)C(F)(F)C(F)(F)C(F)(F)C(F)(F)F	1.29	1.71	1.19	1.41	1.46
OC(c1ccc(Cl)cc1)(c1ccc(Cl)cc1)C(Cl)(Cl)Cl [Dicofol]	1.23	1.37	1.17	1.3	1.06
COP(=S)(OC)Oc1ccc([N+](=O)[O-])c(C)c1 [Fenitrothion]	1.53	2.01	1.26	1.43	0.976

SMILES	Wnt reporter firefly/Renilla luciferase ratio (concentration: 0.01 uM)	Wnt reporter firefly/Renilla luciferase ratio (concentration: 0.1 uM)	Wnt reporter firefly/Renilla luciferase ratio (concentration: 1 uM)	Wnt reporter firefly/Renilla luciferase ratio (concentration: 10 uM)	Wnt reporter firefly/Renilla luciferase ratio (concentration: 100 uM)
C=CC(=O)NCNC(=O)C=C [N,N'-Methylenebisacrylamide]		0.951	0.999	1.03	1.21
CC1(C)C(C=C(Cl)Cl)C1C(=O)OC(C#N)c1cccc(Oc2ccccc2)c1 (stereo unspecified) [Cypermethrin]	1.02	1.14	1.06	0.991	0.601
O=C(O)C(F)(F)C(F)(F)C(F)(F)C(F)(F)C(F)(F)C(F)(F)C(F)(F)C(F)(F)C(F)(F)C(F)(F)F [Perfluoroundecanoic acid]		1.11	0.936	0.954	0.68
CCC(C)n1c(=O)[nH]c(C)c(Br)c1=O (stereo unspecified) [Bromacil]	0.919	1	0.995	0.904	0.896
CC(C)Oc1cccc(NC(=O)c2ccccc2C(F)(F)F)c1 [Flutolanil]	0.682	0.79	1.01	0.768	0.559
Cc1ccc(N)c(N)c1 [3,4-Diaminotoluene]		1.18	1.26	1.2	
CCCCCCOC(=O)c1ccccc1C(=O)OCCCCCC [Dihexyl phthalate]		1.05	0.965	1.29	0.728
CC(C)(C)OOC(=O)c1ccccc1 [tert-Butyl perbenzoate]		1.06	0.994	1.24	0.688
Cc1cc(-c2ccc(N)c(C)c2)ccc1N [3,3'-Dimethylbenzidine]		1.15	0.925	0.831	0.556
N#Cc1c[nH]cc1-c1cccc2c1OC(F)(F)O2 [Fludioxonil]	0.759	0.842	0.847	1.04	0.858
COC(=O)N(C(=O)N1CO[C@@]2(C(=O)OC)Cc3cc(Cl)ccc3C2=N1)c1ccc(OC(F)(F)F)cc1 [Indoxacarb]	0.92	0.96	1.2	0.895	0.242
CCCCCCCCCC(CC)c1ccc(S(=O)(=O)O)cc1.OCCN(CCO)CCO (stereo unspecified) [Dodecylbenzene sulfonate triethanolamine(1:1)]		1.13	1.29	1.13	1.01
Clc1ccccc1Cl [1,2-Dichlorobenzene]		0.904	1.01	0.88	1.62
CCCCCCCCn1sccc1=O [Octhilinone]		1.02	1.15	1.07	
Cc1cccc([N+](=O)[O-])c1C [1,2-Dimethyl-3-nitrobenzene]		0.993	0.898	0.848	1.57
CCCCc1ccccc1 [Butylbenzene]		0.995	1.31	1.01	0.948
C#CCC1=C(C)C(OC(=O)C2C(C=C(C)C)C2(C)C)CC1=O (stereo unspecified) [Prallethrin]	0.931	0.996	1.04	1.05	0.276
CCOP(=O)(SC(C)CC)N1CCSC1=O (stereo unspecified) [Fosthiazate]	0.839	0.761	0.922	1.5	0.772
N#CSCSC#N [Methylene bis(thiocyanate)]	0.967	0.976	1.05	1.31	
CCNc1nc(Cl)nc(NC(C)(C)C#N)n1 [Cyanazine]	0.787	0.905	0.962	0.88	1.15
CCCCN(CCCC)SN(C)C(=O)Oc1cccc2c1OC(C)(C)C2 [Carbosulfan]		1.07	1.13	1.07	1.28
